Results as given in PubChem BioAssay (NCATS).
Values joined by “and” are separate entries in the source; they are usually repeats but may differ in a detail not shown here. Identical values can stand only once. Inconclusive results are not listed. Unmarked numbers belong to inactive results. Active and inactive are the calls of the source. Calls follow the shape of the dose curve; as a rule, active = well fitted curve in the direction sought with a large enough effect; inconclusive = small, poorly fitted or top-dose-only effect, or another doubt; inactive = no such curve, though single readings can be large or run the other way.

Test: qHTS Assay for Identifying Gametocytocidal Compounds (AID 743244);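 as to max response: actives lower the fluorescent signal which means gametocytes are killed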
Conditions: P. falciparum 3D7 stage III-V gametocytes, alamarBlue, 72 h; max response: stronger effect = lower value
Description: Malaria cases and deaths have dropped 50% in 29 countries since 2000 due to the combined effects of long-lasting insecticidal bednets, indoor residual spraying, and artemisinin-based combination therapies (ACTs). This success has raised hopes for malaria eradication and consequently stimulated interest in developing new reagents that block gametocyte transmission such as novel and safe gametocytocidal drugs. However, previous drug development efforts have focused primarily on the asexual parasites that cause symptoms, but not malaria transmission. Consequently, patients can remain infectious for weeks after the clearance of asexual parasites and clinical symptoms. To be transmitted from person to person via a mosquito, the parasites must switch from asexual to sexual development and produce male and female gametocytes. Malaria gametocytes consist of five stages (I, II, III, IV and V). The late stage gametocytes (III, IV and V) are difficult to be cultured in vitro and the long lifespan of mature gametocytes allows them being transmitted from host to mosquitoes unless they are completely eliminated by gametocytocidal agents. To identify gametocytocidal compounds which are capable of killing late stage P. falciparum gametocytes, a high throughput gametocyte viability assay was employed. This assay uses oxidoreduction indicator, alamarBlue, as a general measure of metabolic activity of gametocytes. Within live cells, the nonfluorescent resazurin is reduced to resorufin, a bright red fluorescence dye. Fluorescence decreases upon treatment of gametocytocidal compounds. P. falciparum gametocyte (3D7 strain) was used in this study.
The 1536-well gametocycidal viability assay was based on the previous method of Tanaka et al. Stage III-V gametocytes were tested against three compound libraries, including 4265 compounds from NCGC pharmaceutical collection, 400 from Malaria Box library, and 550 from an internal collection of kinase inhibitors. Briefly, 2.5 ul/well incomplete medium was dispensed into each well of 1,536-well plates using the Multidrop Combi followed by 23 nl compound transferring using the NX-TR Pintool (WAKO Scientific Solutions, San Diego, CA). Then, 2.5 ul/well of gametocytes was dispensed with a seeding density of 20,000 cells/well using the Multidrop Combi. The assay plates were incubated for 72 h at 37C with 5% CO2. After addition of 5 ul/well of 2X AlamarBlue dye (Life Technologies, cat. no. DAL1100), the plates were incubated for 24 h at 37C with 5% CO2 and then were read in a fluorescence detection mode (Ex = 525 nm, Em = 598 nm) on a ViewLux plate reader (PerkinElmer).
% is scaled to controls: 0 for no effect and ±100 for the full control effect; potency is read from the fitted curve at half-maximal effect.

Row | Compound | max response | Potency
1 | NC(=O)OCCCc1ccccc1 | -5.39% | 
2 | NC(=O)CN1CCCC1=O | 0.359% and -8.59% | 
3 | NC(N)=NN=C(/C=C/c1ccc([N+](=O)[O-])o1)/C=C/c1ccc([N+](=O)[O-])o1 |  | 7.94 µM (active)
4 | O=C(O)c1ccccc1Nc1cc(Cl)ccc1C(=O)O | 32.7% | 
5 | C[N+](C)(C)CCOC(=O)C(O)(c1ccccc1)c1ccccc1 | -1.74% | 
6 | O=C(O)c1nn(Cc2ccc(Cl)cc2Cl)c2ccccc12 | -7.97% and 31% | 
7 | CC(C)=C[C@@H]1[C@@H](C(=O)OCc2coc(Cc3ccccc3)c2)C1(C)C | -1.71% | 
8 | C[C@]12C=CC(=O)C=C1CC[C@@H]1[C@@H]2CC[C@@]2(C)[C@H]1CC[C@]2(C)O | -4.85% | 
9 | CCN(CC)CCOC(=O)C(C)(c1ccccc1)c1ccccc1 | 10.8% | 
10 | O=C1NC2CCCCN2C12CCN(CCCN1c3ccccc3CCc3ccc(Cl)cc31)CC2 (stereo not given) |  | 22.4 µM (active)
11 | O=C(NC(=O)c1c(F)cccc1F)Nc1cc(Cl)c(OC(F)(F)C(F)C(F)(F)F)cc1Cl (stereo not given) | 13.1% | 
12 | CC(C)NCC(O)c1ccc(N)c(C#N)c1 (stereo not given) | 9.7% | 
13 | COc1cc(N)c(Cl)cc1C(=O)NC1CN2CCC1CC2 (stereo not given) | -2.64% | 
14 | O=C(N[C@H]1N=C(c2ccccc2F)c2cccc3c2N(CC3)C1=O)c1cc2ccccc2[nH]1 | -4.83% | 
15 | CC[C@H]1CN2CCc3cc(OC)c(OC)cc3[C@@H]2C[C@@H]1C[C@H]1NCCc2cc(OC)c(OC)cc21 |  | 1.41 µM (active)
16 | C#C[C@]1(O)CC[C@H]2[C@@H]3CCC4=CC(=O)CCC4=C3C=C[C@@]21CC | -5.06% | 
17 | CNC(=O)Oc1ccc2c(c1)[C@]1(C)CCN(C)[C@@H]1N2C |  | 11.2 µM (active) and 3.55 µM (active)
18 | O=C(O)CCCCCCNC1c2ccccc2CCc2ccccc21 | -6.01% | 
19 | CNC(=O)Oc1cccc2ccccc12 |  | 35.5 µM (active)
20 | CC[C@H]1C[C@H]2[C@@H]3CCC4=CC(=O)CC[C@@H]4[C@H]3CC[C@]2(C)[C@H]1O | -17.8% | 

Row | Compound | max response | Potency
21 | C[C@H](N)[C@H](O)c1ccc(O)c(O)c1 | -0.0676% | 
22 | CC[C@H](O)C(C[C@H](C)N(C)C)(c1ccccc1)c1ccccc1 | -14.1% | 
23 | CN1C[C@H](C(=O)N[C@]2(C)O[C@@]3(O)[C@@H]4CCCN4C(=O)[C@H](Cc4ccccc4)N3C2=O)C[C@@H]2c3cccc4[nH]cc(c34)C[C@H]21 |  | 2.35 µM (active)
24 | CC(Cc1ccc2c(c1)OCO2)NO (stereo not given) | -6.74% | 
25 | NC(N)=NC(=O)c1nc(Cl)c(N)nc1N | 25% | 
26 | COc1cc(C[C@@H](C)N)c(OC)cc1Br | 0.803% | 
27 | COCC(=O)N(c1c(C)cccc1C)C(C)C(=O)OC (stereo not given) | -6.72% | 
28 | COc1ccc(C(=O)N2CCCC2=O)cc1 | -3.61% and 29.8% | 
29 | CCCCCCCCC(=O)NCc1ccc(O)c(OC)c1 | -2.23% | 
30 | CN(C)C(=S)SSC(=S)N(C)C |  | 0.0662 µM (active)
31 | CN(C)C(=S)SC(=S)N(C)C |  | 0.794 µM (active)
32 | CCN(CC)CCCN(c1ccccc1)C1Cc2ccccc2C1 |  | 8.91 µM (active)
33 | COc1cc(C[C@@H](C)N)c(OC)cc1C | -6.71% | 
34 | CC(C)(C)OC(=O)c1ncn2c1[C@@H]1CCCN1C(=O)c1c(Br)cccc1-2 | 3.06% | 
35 | CC(C(O)c1ccccc1)N(C)CCOC(c1ccccc1)c1ccccc1 (stereo not given) |  | 5.01 µM (active)
36 | CCCC(C)C1(CC)C(=O)N=C(S)NC1=O (stereo not given) | 6.11% | 
37 | COc1ccc(OC)c(CC(C)N)c1 (stereo not given) | -18.6% | 
38 | CCCN(CCC)CCc1c[nH]c2ccccc12 | -3.32% | 
39 | CN1C(=O)CN=C(c2ccccc2)c2cc([N+](=O)[O-])ccc21 | 4.86% | 
40 | Cc1nnc2n1-c1sc(CCC(=O)N3CCOCC3)cc1C(c1ccccc1Cl)=NC2 | -5.44% and -14.1% | 
